Measured values published in publication PMC7862700, “An all-to-all approach to the identification of sequence-specific readers for epigenetic DNA modifications on cytosine”.

Each sequence was assayed against T1, EHF (Homo sapiens, UniProt Q9NZC4 1-300) (assay: DAPPL (digital affinity profiling via proximity ligation, sequencing); 10 mM Tris-HCl pH 7.5, 50 mM NaCl, 1 mM DTT, 4% glycerol, room temperature, 30 min; GST-TFs on glutathione beads, 16-mer random dsDNA library, 0.1% formaldehyde crosslink after washing; high values mean tight binding). Conditions: protein: recombinant; tags: N-terminal GST; dsDNA, one strand shown.
T1 sequence: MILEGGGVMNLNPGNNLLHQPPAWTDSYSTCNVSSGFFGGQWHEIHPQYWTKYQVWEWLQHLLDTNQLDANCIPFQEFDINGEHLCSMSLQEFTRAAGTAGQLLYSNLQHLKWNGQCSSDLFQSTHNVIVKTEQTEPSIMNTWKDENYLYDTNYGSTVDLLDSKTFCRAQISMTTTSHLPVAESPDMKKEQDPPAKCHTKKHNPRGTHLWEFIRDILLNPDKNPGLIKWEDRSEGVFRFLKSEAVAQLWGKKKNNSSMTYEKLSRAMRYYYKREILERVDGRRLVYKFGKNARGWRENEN
How it was run: (§1)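 The binding signal reported is, for every hexamer, its read frequency for a factor over its read frequency for the tag-only sample. Reads came from pools of yeast-expressed, GST-fused human transcription factors on glutathione beads, barcoded with DNA and mixed with that sample, which were incubated with 200 nmole of a random double-stranded 16-mer DNA library in Tris/NaCl/DTT/glycerol buffer at room temperature for 30 min. After washing, the pools were crosslinked with 0.1% formaldehyde, proximity-ligated with BsaI/T4 ligase for 1 h at 37 °C, PCR-amplified and sequenced on an Illumina NextSeq500.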

Row | Sequence | binding signal
1 | TTTTAG | 1.12 fold enrichment (6-mer frequency, TF over GST control)
2 | TGTACC | 1.35 fold enrichment (6-mer frequency, TF over GST control)
3 | CCCTAA | 1.24 fold enrichment (6-mer frequency, TF over GST control)
4 | CACGCC | 1.18 fold enrichment (6-mer frequency, TF over GST control)
5 | ATCCAA | 1.1 fold enrichment (6-mer frequency, TF over GST control)
6 | CTGATC | 1.39 fold enrichment (6-mer frequency, TF over GST control)
7 | TTCACC | 1.19 fold enrichment (6-mer frequency, TF over GST control)
8 | CATCTG | 1.31 fold enrichment (6-mer frequency, TF over GST control)
9 | TATCCC | 1.52 fold enrichment (6-mer frequency, TF over GST control)
10 | CTCGCT | 1.6 fold enrichment (6-mer frequency, TF over GST control)
11 | ATTTGT | 1.3 fold enrichment (6-mer frequency, TF over GST control)
12 | TTTGTC | 1.24 fold enrichment (6-mer frequency, TF over GST control)
13 | TGACAA | 1.21 fold enrichment (6-mer frequency, TF over GST control)
14 | TATGCA | 1.12 fold enrichment (6-mer frequency, TF over GST control)
15 | ACAAAC | 1.15 fold enrichment (6-mer frequency, TF over GST control)
16 | TTAAGT | 1.15 fold enrichment (6-mer frequency, TF over GST control)
17 | TGCGGA | 1.37 fold enrichment (6-mer frequency, TF over GST control)
18 | GCTCTT | 1.29 fold enrichment (6-mer frequency, TF over GST control)
19 | CGACGC | 1.06 fold enrichment (6-mer frequency, TF over GST control)
20 | AACTTC | 2.5 fold enrichment (6-mer frequency, TF over GST control)

Row | Sequence | binding signal
21 | GACCTA | 1.15 fold enrichment (6-mer frequency, TF over GST control)
22 | CCCAAC | 1.16 fold enrichment (6-mer frequency, TF over GST control)
23 | TTAGAA | 1.14 fold enrichment (6-mer frequency, TF over GST control)
24 | ACATTC | 1.25 fold enrichment (6-mer frequency, TF over GST control)
25 | CTCAGT | 1.06 fold enrichment (6-mer frequency, TF over GST control)
26 | CCCACT | 1.46 fold enrichment (6-mer frequency, TF over GST control)
27 | CAATAG | 1.13 fold enrichment (6-mer frequency, TF over GST control)
28 | TTGATC | 1.12 fold enrichment (6-mer frequency, TF over GST control)
29 | CGCTGC | 1.28 fold enrichment (6-mer frequency, TF over GST control)
30 | AAGGTA | 1.1 fold enrichment (6-mer frequency, TF over GST control)
31 | CATTCA | 1.05 fold enrichment (6-mer frequency, TF over GST control)
32 | TCTCCG | 1.57 fold enrichment (6-mer frequency, TF over GST control)
33 | ACCTGA | 1.09 fold enrichment (6-mer frequency, TF over GST control)
34 | CAAACC | 1.05 fold enrichment (6-mer frequency, TF over GST control)
35 | TAAGCT | 1.2 fold enrichment (6-mer frequency, TF over GST control)
36 | CTGGTC | 1.2 fold enrichment (6-mer frequency, TF over GST control)
37 | TGCCCG | 1.27 fold enrichment (6-mer frequency, TF over GST control)
38 | CCGACG | 1.17 fold enrichment (6-mer frequency, TF over GST control)
39 | GCTTGG | 1.05 fold enrichment (6-mer frequency, TF over GST control)
40 | TACCCA | 1.05 fold enrichment (6-mer frequency, TF over GST control)

These sequences were tested against SPI1 (Homo sapiens, UniProt P17947 1-270) in the same assay as above. Conditions: protein: recombinant; tags: N-terminal GST; dsDNA, one strand shown.
How it was run: as §1

Row | Sequence | binding signal
41 | TTTTAG | 1.15 fold enrichment (6-mer frequency, TF over GST control)
42 | TGTACC | 1.33 fold enrichment (6-mer frequency, TF over GST control)
43 | CCCTAA | 1.2 fold enrichment (6-mer frequency, TF over GST control)
44 | CACGCC | 1.2 fold enrichment (6-mer frequency, TF over GST control)
45 | ATCCAA | 1.11 fold enrichment (6-mer frequency, TF over GST control)
46 | CTGATC | 1.27 fold enrichment (6-mer frequency, TF over GST control)
47 | TTCACC | 1.4 fold enrichment (6-mer frequency, TF over GST control)
48 | CATCTG | 1.08 fold enrichment (6-mer frequency, TF over GST control)
49 | TATCCC | 1.36 fold enrichment (6-mer frequency, TF over GST control)
50 | CTCGCT | 1.54 fold enrichment (6-mer frequency, TF over GST control)
51 | ATTTGT | 1.26 fold enrichment (6-mer frequency, TF over GST control)
52 | TTTGTC | 1.23 fold enrichment (6-mer frequency, TF over GST control)
53 | TGACAA | 1.25 fold enrichment (6-mer frequency, TF over GST control)
54 | TATGCA | 1.34 fold enrichment (6-mer frequency, TF over GST control)
55 | ACAAAC | 1.11 fold enrichment (6-mer frequency, TF over GST control)
56 | TTAAGT | 1.06 fold enrichment (6-mer frequency, TF over GST control)
57 | TGCGGA | 1.85 fold enrichment (6-mer frequency, TF over GST control)
58 | GCTCTT | 1.37 fold enrichment (6-mer frequency, TF over GST control)
59 | CGACGC | 1.06 fold enrichment (6-mer frequency, TF over GST control)
60 | AACTTC | 3.04 fold enrichment (6-mer frequency, TF over GST control)

Row | Sequence | binding signal
61 | GACCTA | 1.02 fold enrichment (6-mer frequency, TF over GST control)
62 | CCCAAC | 1.07 fold enrichment (6-mer frequency, TF over GST control)
63 | TTAGAA | 1.13 fold enrichment (6-mer frequency, TF over GST control)
64 | ACATTC | 1.24 fold enrichment (6-mer frequency, TF over GST control)
65 | CTCAGT | 1.18 fold enrichment (6-mer frequency, TF over GST control)
66 | CCCACT | 1.39 fold enrichment (6-mer frequency, TF over GST control)
67 | CAATAG | 1.04 fold enrichment (6-mer frequency, TF over GST control)
68 | TTGATC | 1.23 fold enrichment (6-mer frequency, TF over GST control)
69 | CGCTGC | 1.07 fold enrichment (6-mer frequency, TF over GST control)
70 | AAGGTA | 1.07 fold enrichment (6-mer frequency, TF over GST control)
71 | CATTCA | 1.07 fold enrichment (6-mer frequency, TF over GST control)
72 | TCTCCG | 1.54 fold enrichment (6-mer frequency, TF over GST control)
73 | ACCTGA | 1.01 fold enrichment (6-mer frequency, TF over GST control)
74 | CAAACC | 1.15 fold enrichment (6-mer frequency, TF over GST control)
75 | TAAGCT | 1.1 fold enrichment (6-mer frequency, TF over GST control)
76 | CTGGTC | 1.13 fold enrichment (6-mer frequency, TF over GST control)
77 | TGCCCG | 1.13 fold enrichment (6-mer frequency, TF over GST control)
78 | CCGACG | 1.22 fold enrichment (6-mer frequency, TF over GST control)
79 | GCTTGG | 1.04 fold enrichment (6-mer frequency, TF over GST control)
80 | TACCCA | 1.09 fold enrichment (6-mer frequency, TF over GST control)

What follows are sequences tested against SPIB (Homo sapiens, UniProt Q01892 1-262) in the same assay as above. Conditions: protein: recombinant; tags: N-terminal GST; dsDNA, one strand shown.
How it was run: as §1

Chain of SPIB (Q01892 whole entry): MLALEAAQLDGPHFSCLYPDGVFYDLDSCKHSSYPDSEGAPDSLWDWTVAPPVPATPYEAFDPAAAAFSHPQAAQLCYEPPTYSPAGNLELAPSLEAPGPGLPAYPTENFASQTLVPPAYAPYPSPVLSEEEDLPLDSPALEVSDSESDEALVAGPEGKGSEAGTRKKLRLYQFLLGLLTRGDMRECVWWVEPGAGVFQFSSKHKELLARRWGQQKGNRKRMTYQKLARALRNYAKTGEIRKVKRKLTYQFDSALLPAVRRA

Row | Sequence | binding signal
81 | TTTTAG | 1.3 fold enrichment (6-mer frequency, TF over GST control)
82 | TGTACC | 1.22 fold enrichment (6-mer frequency, TF over GST control)
83 | CCCTAA | 1.29 fold enrichment (6-mer frequency, TF over GST control)
84 | CACGCC | 1.15 fold enrichment (6-mer frequency, TF over GST control)
85 | ATCCAA | 1.22 fold enrichment (6-mer frequency, TF over GST control)
86 | CTGATC | 1.4 fold enrichment (6-mer frequency, TF over GST control)
87 | TTCACC | 1.28 fold enrichment (6-mer frequency, TF over GST control)
88 | CATCTG | 1.28 fold enrichment (6-mer frequency, TF over GST control)
89 | TATCCC | 1.54 fold enrichment (6-mer frequency, TF over GST control)
90 | CTCGCT | 1.81 fold enrichment (6-mer frequency, TF over GST control)
91 | ATTTGT | 1.27 fold enrichment (6-mer frequency, TF over GST control)
92 | TTTGTC | 1.16 fold enrichment (6-mer frequency, TF over GST control)
93 | TGACAA | 1.14 fold enrichment (6-mer frequency, TF over GST control)
94 | TATGCA | 1.25 fold enrichment (6-mer frequency, TF over GST control)
95 | ACAAAC | 1.11 fold enrichment (6-mer frequency, TF over GST control)
96 | TTAAGT | 1.2 fold enrichment (6-mer frequency, TF over GST control)
97 | TGCGGA | 1.29 fold enrichment (6-mer frequency, TF over GST control)
98 | GCTCTT | 1.49 fold enrichment (6-mer frequency, TF over GST control)
99 | CGACGC | 1.08 fold enrichment (6-mer frequency, TF over GST control)
100 | AACTTC | 2.77 fold enrichment (6-mer frequency, TF over GST control)

Row | Sequence | binding signal
101 | GACCTA | 1.08 fold enrichment (6-mer frequency, TF over GST control)
102 | CCCAAC | 1.11 fold enrichment (6-mer frequency, TF over GST control)
103 | TTAGAA | 1.03 fold enrichment (6-mer frequency, TF over GST control)
104 | ACATTC | 1.23 fold enrichment (6-mer frequency, TF over GST control)
105 | CTCAGT | 1.14 fold enrichment (6-mer frequency, TF over GST control)
106 | CCCACT | 1.26 fold enrichment (6-mer frequency, TF over GST control)
107 | CAATAG | 1.08 fold enrichment (6-mer frequency, TF over GST control)
108 | TTGATC | 1.3 fold enrichment (6-mer frequency, TF over GST control)
109 | CGCTGC | 1.22 fold enrichment (6-mer frequency, TF over GST control)
110 | AAGGTA | 1.05 fold enrichment (6-mer frequency, TF over GST control)
111 | CATTCA | 1.12 fold enrichment (6-mer frequency, TF over GST control)
112 | TCTCCG | 1.52 fold enrichment (6-mer frequency, TF over GST control)
113 | ACCTGA | 1.1 fold enrichment (6-mer frequency, TF over GST control)
114 | CAAACC | 1.06 fold enrichment (6-mer frequency, TF over GST control)
115 | TAAGCT | 1.18 fold enrichment (6-mer frequency, TF over GST control)
116 | CTGGTC | 1.35 fold enrichment (6-mer frequency, TF over GST control)
117 | TGCCCG | 1.14 fold enrichment (6-mer frequency, TF over GST control)
118 | CCGACG | 1.32 fold enrichment (6-mer frequency, TF over GST control)
119 | GCTTGG | 1.16 fold enrichment (6-mer frequency, TF over GST control)
120 | TACCCA | 1.1 fold enrichment (6-mer frequency, TF over GST control)
